Experimental data: PubChem BioAssay AID2732 (Emory University Molecular Libraries Screening Center, 2010)
Hit rate of the full screen: of about 220,000 compounds, about 8,200 (3.7%) were called active. Only a selection was taken, and actives are over-represented in it overall. Values without a mark were called inactive.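 The calls were made as follows: active = compounds that reduced the stress-induced luciferase reporter signal by more than about 70% of percent inhibition (limit read from the data); inactive = the rest.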

Assay: blockers of ER-stress CHOP reporter expression – cell-based, unfolded protein response, luciferase reporter, primary screen (AID 2732);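 also: 0% = tunicamycin plus vehicle and 100% = wells without tunicamycin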
Conditions: CHO-K1 CHOP-promoter luciferase, tunicamycin-induced, 15-18 h; at 10 µM; hits give high values

Row | SMILES | inhibition
1 | CC(=O)c1ccc(NC(=O)C2CC(=O)Nc3nc4ccccc4n32)cc1 (configuration not stated) | -5.45%
2 | Cc1cc(C)cc(N(CC(=O)NCC2CCCO2)S(=O)(=O)c2c(C)noc2C)c1 (configuration not stated) | 23.4%
3 | Cc1cccc2c1-c1sc(C(=O)NCCCN3CCc4ccccc4C3)cc1CO2 | 35.6%
4 | O=C(Nc1ccccc1)O/N=C1/CCCc2occc21 | -8.45%
5 | O=C(NC(=O)c1ccccc1N1CCCCC1)Nc1ccc(Br)cc1 | -4.77%
6 | Cn1cccc1/C=N/NC(=O)CNc1cccc2ccccc12 | 10.8%
7 | CCc1ccccc1NC(=O)c1cccs1 | 39.1%
8 | COc1cc(C(F)(F)F)nc2c(Br)c(C(C)(C)C)nn12 | 15%
9 | CCc1ccc2nc3sc(C(=O)Nc4nnc(CC)s4)c(N)c3cc2c1 | 76.2% (active)
10 | COc1ccc(CC(=O)NC(C)CCc2ccccc2)cc1 (configuration not stated) | -12.2%
11 | CN(C)S(=O)(=O)c1ccc(Cl)c(NC(=O)COC(=O)CC(NC(N)=O)c2ccc(Cl)cc2)c1 (configuration not stated) | -8.1%
12 | CCOC(=O)c1c(NC(=S)NC(=O)c2ccco2)sc2c1CCCC2 | 85% (active)
13 | NC(=O)C1(N2CCCCC2)CCN(C(=S)Nc2ccc(Cl)cc2)CC1 | 8.9%
14 | Cc1ccc(Nc2nc(-c3ccc(O)cc3O)cs2)nc1 | 88.9% (active)
15 | c1ccc(-c2oc3ncnc(N4CCOCC4)c3c2-c2ccccc2)cc1 | 57.6%
16 | O=C(NCC1COc2ccccc2O1)C1(c2ccccc2)CCCC1 (configuration not stated) | 17.7%
17 | O=C(/C=C/c1ccc(Cl)c([N+](=O)[O-])c1)c1ccc(O)cc1 | -208%
18 | CCN(CC)S(=O)(=O)c1cc([N+](=O)[O-])ccc1N=Nc1c(O)n(C)c2ccccc12 | 39.2%
19 | COc1ccc(CCN2C(=O)c3[nH]nc(-c4ccccc4O)c3C2c2ccc(C)cc2)cc1OC (configuration not stated) | 75.2% (active)
20 | COc1ccc(-c2nc(CS(=O)CC(=O)NCc3ccccn3)c(C)o2)cc1 (configuration not stated) | 7.53%
21 | Cc1cc(C)nc(NC(=O)/C=C/c2ccc(Cl)cc2)n1 | 8.16%
22 | COc1ccccc1-n1c(SCC(=O)O)nc2sc3c(c2c1=O)CCC3 | 8.81%
23 | CCOC(=O)c1ccc(NC(=O)Cn2cnc3cc(C)c(C)cc32)cc1 | 55.6%
24 | CCC1=C/C(=C\c2ccc3c(c2)OCO3)C(=O)S1 | 47.3%
25 | Cn1nccc1NC(=O)CC(CC(=O)O)c1ccccc1 (configuration not stated) | 25.4%
26 | Cn1cccc1-c1nc2ccccc2n1C | -2.65%
27 | Nc1nc(CC(=O)CSc2ccc(Cl)cc2)nc(Nc2ccc(F)cc2)n1 | 81.9% (active)
